Among the data in PubChem BioAssay AID588726 (The Scripps Research Institute Molecular Screening Center, 2011) are inhibition values, retold here.

In all, about 360,000 compounds went through this assay and about 8,200 (2.3%) were called active. No stated cut-off is given here; in the data, active means inhibition above about 27%; inactive means the rest. Many of the other results were omitted from the sample, so actives are more common in it than they were.

Fructose-bisphosphate aldolase (Mycobacterium tuberculosis (strain ATCC 25618 / H37Rv)), sequence (P9WQA3 whole entry, looked up): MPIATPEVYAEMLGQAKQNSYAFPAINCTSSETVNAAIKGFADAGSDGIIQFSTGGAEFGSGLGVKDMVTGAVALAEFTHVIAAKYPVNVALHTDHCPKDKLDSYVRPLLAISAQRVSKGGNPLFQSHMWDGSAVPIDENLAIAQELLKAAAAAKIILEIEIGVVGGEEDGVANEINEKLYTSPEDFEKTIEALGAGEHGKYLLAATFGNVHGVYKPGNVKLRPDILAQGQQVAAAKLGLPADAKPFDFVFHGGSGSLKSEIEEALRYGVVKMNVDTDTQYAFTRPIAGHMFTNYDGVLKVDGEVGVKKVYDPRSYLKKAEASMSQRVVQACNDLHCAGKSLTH

The experiment addresses Fructose-bisphosphate aldolase (Mycobacterium tuberculosis (strain ATCC 25618 / H37Rv)) (UniProt P9WQA3). The experiment can be described thus: M. tuberculosis aldolase activity blockers – biochemical, fluorescence, strain H37Rv, primary screen (AID 588726).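 Further: 0% = vehicle and 100% = reference inhibitor.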 Conditions: purified M. tuberculosis FBA, fluorescence read-out, at 1 µM, hits give high values.
In the case of `CC1(C)C2CC[C@]3(C)C(CC=C4[C@@H]5C[C@@](C)(CO)CC[C@]5(C(=O)O)CC[C@]43C)[C@@]2(C)CC[C@@H]1O` (some centres not stated), the inhibition (usually the relative decrease from the control value, in per cent) was 0.29% (inactive).
For the molecule `O=C(NCCCN1CCCC1=O)C(=O)NCC1OCCN1S(=O)(=O)c1ccc(Br)cc1` (configuration not stated), the inhibition is 6.34% (inactive).
On to `COc1ccc(C2=NS(=O)(=O)N(C)C(C(=O)N(C)Cc3ccccc3)=C2)cc1`, for which the inhibition is 4.86% (inactive).
In the case of `CCc1nc2c(OCC(N)=O)cccn2c1N(C)C(=O)c1ccc(OC)cc1`, the inhibition is -2.06% (inactive).
Consider `Cc1ccn2c(c1)nc(=O)c1cc(S(=O)(=O)N3CCC(C)CC3)ccc12`, for which the inhibition was 29.3% (active).
On to `COc1ccc(CCNC(=O)c2ccc(NC(=O)CC3SC(N4CCCCC4)=NC3=O)cc2)cc1OC` (configuration not stated), for which the inhibition was 1.72% (inactive).
Take `CCO[C@@H]1OC(C(=O)NC2CC2)=C[C@H](C)[C@H]1CCCO`: the inhibition was -0.48% (inactive).
In the case of `COc1ccc2c(c1)N(C)/C(=C1/SC(=S)N(NC(C)=O)C1=O)S2`, the inhibition was -4.56% (inactive).
Take `CCCn1nc2cc(C(=O)NCc3ccccc3)ccc2c1OCC`: the inhibition is 57.5% (active).
The result for `OC(CN=c1sc2ccccc2n1CC(O)COc1ccccc1)COc1ccccc1` (configuration not stated) reads -7.04% (inactive); that for `Cc1ccc(NN=C2C(=O)OC(C)(C)OC2=O)c(C)c1`, -7.26% (inactive).
Take `O=C(NCCN1CCOCC1)c1c(F)c(F)c(F)c(F)c1F`: the inhibition was -2.22% (inactive).
With `Cc1ccc(NC(=O)CN(C)C(=O)c2ccc(Br)o2)cc1`, the inhibition was 0.61% (inactive).
For the molecule `CCCCC[C@@H]1C=C(C(=O)OCC)[C@H](c2ccccc2)N1S(=O)(=O)c1ccc(C)cc1`, the inhibition is -1.47% (inactive).
As for `CC(C)Cn1c(N)c(C(=O)NCc2cccs2)c2nc3ccccc3nc21`, the inhibition is 48.5% (active).
`CC(C)c1ccc(C(=O)OC2CCOC2=O)cc1` (configuration not stated): the inhibition is -2.02% (inactive).
For `O=C(NCc1ccccc1)c1onc(CSc2nc3ccccc3[nH]2)c1C(=O)NCc1ccccc1`, the inhibition was 27.9% (active).
As to `CCC(C)N(C(=O)Cn1nc(C)c([N+](=O)[O-])c1C)C1CCS(=O)(=O)C1` (configuration not stated), the inhibition was 1.23% (inactive).
As for `O=C1CC2(CCN(C(=O)COc3ccc(F)cc3)CC2)Oc2ccccc21`, the inhibition is 6.06% (inactive).
On to `CCCCCn1c(SCCC(C)C)nc2c1c(=O)[nH]c(=O)n2C`, for which the inhibition is -1.96% (inactive).
The result for `Cn1cccc1-c1nc2ccccc2n1C` reads 28.6% (active); that for `COc1cc(C2NC(=O)NC(c3ccccc3)=C2C(C)=O)c(Br)cc1OCC(N)=O` (configuration not stated), 1.26% (inactive); that for `N#CC1(Nc2ccc(-c3ccc(Cl)cc3)cc2)CCCC1`, -1.27% (inactive).
Regarding `COc1cccc(N2CCN(c3ccc4nnc(CCC(=O)N5CCN(C)CC5)n4n3)CC2)c1`, the inhibition was 1.71% (inactive).
As to `COc1ccc(CNC(=O)C[C@H]2C[C@H](C(=O)N3CCOCC3)[C@@]3(C)c4[nH]c5cc(CCC(=O)N(C)C)ccc5c4CCN3C2=O)cc1OC`, the inhibition is -3.63% (inactive).
For `COCCCn1c(C(=O)NC2CCCCC2)cc2c(=O)n3cccc(C)c3nc21`, the inhibition is 37.6% (active).
The result for `CCOC(=O)N1CCN(C(=O)COc2ccc3oc4c(c3c2)CCCC4)CC1` reads 0.5% (inactive).
With `CCOC(=O)c1cnc(COc2ccccc2Cl)[nH]c1=O` the figure was 3.61% (inactive).
On to `CCN(CC)c1ccc([N+](=O)[O-])cc1C(=O)O`, for which the inhibition was -17.9% (inactive).
As for `O=C(O[C@H]1[C@H](Cc2ccccc2)NS(=O)(=O)[C@H]2C[C@@H]3C=C[C@]12O3)c1ccc([N+](=O)[O-])cc1`, the inhibition was 1.68% (inactive).
With `COc1ccc(C(=O)N2CCCN(C)CC2)c(OC)c1`, the inhibition is 1.38% (inactive).
With `CCCS(=O)(=O)N1CCN(C(=O)c2cccs2)CC1`, the inhibition was 3.16% (inactive).
With `O=C(/C=C/[C@H]1O[C@@H](n2ccc(=O)[nH]c2=O)[C@H](O)[C@@H]1O)NCc1ccccn1` the figure was -1.68% (inactive); with `Cc1c(Br)c([N+](=O)[O-])nn1C(C)C(=O)Nc1nccs1` (configuration not stated), 0.22% (inactive).
On to `CCNC(=S)Nc1ccc2c(c1)c(=O)n(C)n2Cc1ccc(Cl)cc1`, for which the inhibition was 59.7% (active).
With `CCc1cc(=O)oc2c(C)c(OCC(=O)NCCN3CCOCC3)ccc12` the figure was 18% (inactive).
For `CCOCCCN(C)C1CCN(C(=O)c2oc3ccccc3c2NC(=O)Cc2cccc([N+](=O)[O-])c2)CC1`, the inhibition was -1.05% (inactive).
The result for `O=C(O)c1[nH]c2ccccc2c1C(c1cccc(O)c1)c1c(C(=O)O)[nH]c2ccccc12` reads 0.61% (inactive); that for `Nc1ccc2nn(-c3ccc(Cl)cc3)nc2c1`, 52.9% (active).
For the molecule `COc1cccc(C(=O)N/N=C(\C)c2cccc(NC(=O)c3ccc(F)cc3)c2)c1OC`, the inhibition was -1.27% (inactive).
Turning to `CC(=O)N1CCSc2ccc(S(=O)(=O)N3CCC(C)CC3)cc21`, the inhibition is 3.62% (inactive).
Consider `CCN(C(=O)COC(=O)c1c(C)nn(-c2ccccc2)c1Cl)c1c(N)n(Cc2ccccc2)c(=O)[nH]c1=O`, for which the inhibition was -2.12% (inactive).
On to `CCc1c(C)nc2cc(C)[nH]n2c1=O`, for which the inhibition is 27.9% (active).
With `COc1ccc(N2CC(C(=O)NCCS(=O)(=O)N3CCN(c4ccccc4)CC3)CC2=O)cc1` (configuration not stated) the figure was -1.82% (inactive); with `COc1ccc(-c2nc3cnccn3c2NC2CCCCC2)cc1-c1cccc(Cl)c1`, 24.3% (inactive); with `CCOC(=O)N1CCC(NC(=O)CCc2cn(C)c3ccccc23)CC1`, 8.05% (inactive).
For `O=C(COc1ccc(Cl)cc1Cl)NCCCNC(=O)c1cnccn1`, the inhibition is 4.96% (inactive).
On to `CSc1ccc(CN2CCC2(C)C(=O)Nc2ccc(C)c(O)c2)cc1` (configuration not stated), for which the inhibition was -1.62% (inactive).
The result for `CCCCCC(=O)Nc1ccc(-c2cn3cccnc3n2)cc1` reads 131% (active); that for `COc1ccc2sc(-c3ccccc3OC)c(-c3ccc(OCCN4CCCC4)cc3)c2c1`, 0.37% (inactive).
Turning to `Cc1cc(OCC(=O)Nc2nccs2)c2c(C)c(C)c(=O)oc2c1`, the inhibition was 5.31% (inactive).
`Cc1ccc(C(CNC(=O)Nc2cccc(C)c2)N2CCN(C)CC2)cc1` (configuration not stated): the inhibition is 2.29% (inactive).
Consider `Cc1ccccc1C1CC(c2cccs2)=NN1S(C)(=O)=O` (configuration not stated), for which the inhibition was -0.14% (inactive).
For `CCCCN(C)CCCNC(=O)c1cc(-c2cccs2)nc2ccccc12`, the inhibition is 140% (active).
The result for `CCOCCc1c(O)nc(SCC(=O)NCc2ccco2)[nH]c1=O` reads 2.42% (inactive); that for `Cc1cc(=O)oc2cc(NC(=O)C3CC(=O)N(Cc4ccccc4)C3)ccc12` (configuration not stated), 68.5% (active).
Turning to `c1ccc(-c2cc(N3CCCCC3)c3ccccc3n2)cc1`, the inhibition was 0.14% (inactive).
As for `Cc1occc(=O)c1OCc1c(Cl)cccc1Cl`, the inhibition was 2.61% (inactive).
The result for `Cc1nc(COc2cc3oc(=O)cc(C)c3cc2Cl)cs1` reads 27.6% (active); that for `Cc1cccc2c1-c1sc(C(=O)NCCCN3CCc4ccccc4C3)cc1CO2`, 90.4% (active); that for `Cc1oc2c(C)c3oc(=O)c(CC(=O)N[C@@H](CC(C)C)C(=O)N[C@@H](Cc4ccccc4)C(=O)O)c(C)c3cc2c1C`, 14.5% (inactive).
Consider `CCCCC(CC)CNC(=O)CCCCn1c(=O)[nH]c2ccsc2c1=O` (configuration not stated), for which the inhibition was -2.17% (inactive).
With `CCc1cc(C(c2ccccc2OC)N2CCOCC2)c(NC(=O)c2ccccc2)s1` (configuration not stated) the figure was -1.6% (inactive); with `CCOC(=O)c1c(C)[nH]c(C(=O)NCCN2CCOCC2)c1C`, 1.62% (inactive); with `CCN(CC)S(=O)(=O)c1ccc(NC(=O)c2cccnc2Cl)c(NC(=O)c2cccnc2Cl)c1`, -0.1% (inactive).
With `Cc1nc2cccnc2nc1C`, the inhibition is -0.64% (inactive).
As for `C[C@@H]1CN([C@@H](C)CO)C(=O)CCCn2cc(nn2)CO[C@H]1CN(C)S(=O)(=O)c1ccc(-n2cccn2)cc1`, the inhibition is -4.05% (inactive).
With `C/C(N)=C(/C#N)C(=O)COC(=O)c1cc(-c2ccc(C)cc2)nc2ccccc12`, the inhibition was 0.39% (inactive).
For the molecule `CCOC(=O)COc1nc(C)cc(C(F)(F)F)c1C#N`, the inhibition is 75.7% (active).
In the case of `CN(CCC#N)c1ncnc2scc(-c3ccccc3)c12`, the inhibition is 4.16% (inactive).
Consider `CCC1CCCCN1CCNC(=O)c1[nH]c(C)c(C(C)=O)c1C` (configuration not stated), for which the inhibition is -2.24% (inactive).
Regarding `CCc1ccccc1NC(=O)CCOc1ccccc1`, the inhibition was 0.8% (inactive).
Regarding `COc1ccc(N(CC(=O)NC2CCCCC2)C(=O)CNC(=O)c2ccco2)c(OC)c1`, the inhibition was 3.44% (inactive).
With `COc1ccccc1NC(=O)N(O)C1(C#N)CCCCC1`, the inhibition was 1.6% (inactive).
The result for `O=C(Nc1ccc(Cl)cc1)C1Cc2c(-c3ccc4c(c3)OCO4)ccnc2O1` (configuration not stated) reads 26.8% (inactive).
As for `Cc1ccc2nc(-c3cccnc3)c(NC3CCCC3)n2c1`, the inhibition was 2.23% (inactive).
Regarding `CCC(=O)Nc1c(S(=O)(=O)c2ccccc2)c2nc3ccccc3nc2n1Cc1ccccc1`, the inhibition was 71.7% (active).
The result for `Cc1ccc(C2=NN(C)c3nc4ccccc4n3C2)cc1` reads 13.4% (inactive); that for `O=C(CCS(=O)(=O)Cc1ccccc1F)NCCCN1CCCCC1`, -1.06% (inactive); that for `CC1(C)O[C@@H]2[C@H](O1)[C@@H](CO)O[C@H]2n1c(N2CCCCC2)nc2c(N)ncnc21`, 0.56% (inactive).
With `O=C(O)c1cccc(S(=O)(=O)N2CC=C(c3ccccc3)CC2)c1` the figure was 0.87% (inactive); with `CC(=O)Nc1ccc(S(=O)(=O)N2CCC(C(=O)N[C@@H](Cc3ccccc3)C(=O)O)CC2)cc1`, 7.63% (inactive).
In the case of `COc1cc(/C=C/C2=CC(C)(C)NC(=S)N2)cc(OC)c1OC`, the inhibition is -5.13% (inactive).
Regarding `C=Cn1c(C(=O)O)ccc1-c1ccc(OC)cc1`, the inhibition was 1.98% (inactive).
In the case of `CN(C)C(=O)c1coc2nc3ccccc3nc12`, the inhibition was 131% (active).
Take `COc1ccc2[nH]c3ccc(OC)cc3c2c1`: the inhibition is 28.3% (active).
The result for `O=C(COc1cc(Cl)c(Cl)cc1Cl)NC(=O)NC1CCCC1` reads 5.04% (inactive); that for `N#CCC(=O)NC1CCC(CC2CCC(NC(=O)CC#N)CC2)CC1` (configuration not stated), 3.18% (inactive); that for `CCCCC(NC(=O)c1cccc(Br)c1)C(=O)O` (configuration not stated), 3.7% (inactive).
For the molecule `Cc1ccccc1CSc1nnc(Cn2c(=O)sc3ccccc32)n1C`, the inhibition is 3.39% (inactive).
As for `Cc1cc2nc(C(F)(F)F)cc(-c3cccs3)n2n1`, the inhibition was 9.4% (inactive).
The result for `CC(C)(C)C(=O)NC1CC2CCCC(C1)N2C(=O)Nc1ccccc1F` (configuration not stated) reads -0.96% (inactive).
